Bioassay records: PubChem BioAssay, several laboratories
MIN6 prolif-1: MIN6 beta-cell proliferation induction; MIN6 cells proliferation, ATPlite luminescence, 48 h; cells starved in 0.2% serum; 100% = growth in 10% serum; proliferation, % at 10 µM; 330,000 compounds, 0.29% hits; AID 2380;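 active = compounds whose signal lies at least 3.5 SD above the mean of all wells on their plate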;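 also: 0% = DMSO-treated cells in low-serum medium and 100% = 10% serum control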
HTR5A ag ctr: HTR5A agonism, opioid heterodimer counter-screen; P47898; HTR5A agonist assay, luminescence, cell-based; activation, % at 9.3 µM; 340,000 compounds, 0.61% hits; in the data active = activation mostly above about 9.5%, no sharp cut-off; inactive = mostly below about 7.6%;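 also: 0% = cells with vehicle only and 100% = reference agonist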
Target sequence (P47898 whole entry, looked up): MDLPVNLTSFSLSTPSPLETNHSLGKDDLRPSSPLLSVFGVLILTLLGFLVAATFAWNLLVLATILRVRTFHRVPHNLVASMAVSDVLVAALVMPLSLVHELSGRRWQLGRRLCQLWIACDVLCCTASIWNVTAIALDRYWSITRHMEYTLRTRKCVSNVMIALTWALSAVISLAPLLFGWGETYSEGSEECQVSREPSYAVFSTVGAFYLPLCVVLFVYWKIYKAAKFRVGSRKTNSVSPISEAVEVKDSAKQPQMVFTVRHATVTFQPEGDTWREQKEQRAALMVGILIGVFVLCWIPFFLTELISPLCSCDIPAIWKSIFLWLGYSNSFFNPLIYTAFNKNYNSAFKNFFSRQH
MOR-DOR ag: OPRM1-OPRD1 heterodimerization agonism; 340,000 compounds, 0.3% hits; cells, luminescence; activation, % at 9.3 µM;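 also: 0% = vehicle-treated cells and 100% = reference agonist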
p-CIP stab down: lowers stability of the mouse p/CIP coactivator protein; decrease of EGFP signal, % at 10 µM; F442A p/CIP-EGFP cells, EGFP fluorescence, 16 h; AID 1984; 290,000 compounds, 0.01% hits;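 active = EGFP signal decrease of at least 30% at 10 µM or well 3 SD below plate mean, unless failing retest; inactive = the rest, including hits failing retest or dose response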
HTR5A inv ag: counter-screen for OPRM1-OPRD1 inverse agonists: human HTR5A inverse agonism | P47898 | HTR5A cell line, luminescence | inhibition, % at 9.3 µM | 340,000 compounds, 0.083% hits | AID 504634; in the data active = inhibition mostly above about 23%, no sharp cut-off; inactive = mostly below about 18%;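 also: 0% = cells with DMSO and 100% = no-cell wells with DMSO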
MOR-DOR inv ag: inverse agonist of human OPRM1-OPRD1 heterodimerization. P35372+P41143. cell-based MOR-DOR heterodimer luminescence, inverse agonism. inhibition, % at 9.3 µM. 340,000 compounds, 0.21% hits; in the data active = inhibition above about 22%, passing the limit was not always enough;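 also: 0% = cells with DMSO and 100% = wells without cells with DMSO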
MIN6 prolif-2: MIN6 beta-cell replication induction, confirmed; shares compounds with MIN6 prolif-1; 920 tested, under 10 active; proliferation increase, % at 50 µM; AID 463095; MIN6 beta-cell proliferation, ATPlite luminescence, 48 h; cells kept in 0.2% serum; scaled between 0.2% and 10% serum;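 active = proliferation increase above 40% at any of the four tested concentrations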
MOR-DOR ag conf: confirmation of human OPRM1-OPRD1 heterodimerization agonists; shares compounds with MOR-DOR ag; cells, MOR-DOR heterodimerization, luminescence complementation; activation, % at 9.3 µM; 830 compounds, 45% hits; AID 504904;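 also: 0% = vehicle-treated cells and 100% = reference agonist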
HTR5A ag counter: activates human HTR5A in OPRM1-OPRD1 agonist counter-screen; shares compounds with MOR-DOR ag; HTR5A agonist counterscreen, cell luminescence; activation, % at 9.3 µM; 830 compounds, 8% hits; in the data active = activation above about 17%;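 also: 0% = vehicle-treated cells and 100% = reference agonist response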
Starred values were filed as active, the others as inactive; ! = repeats disagree. Hits are enriched below; roughly 1.4% of the tested compounds scored in any of these assays. Rule as the data show it, unless noted: active = activation above about 18%; inactive = the rest.

CC1(C)CCCN1CCC(C(N)=O)(c1ccccc1)c1ccccc1 was read as HTR5A ag ctr 0, MOR-DOR ag -3, HTR5A inv ag -1 and MOR-DOR inv ag 14.
Screening COc1ccc(-c2nc3ccccc3n2OC(=O)N(C)C)cc1 returned MIN6 prolif-1 0, HTR5A ag ctr 1, MOR-DOR ag 1, p-CIP stab down 5, HTR5A inv ag 9 and MOR-DOR inv ag -5.
`CC12CC[C@H]3[C@@H](CCC4(O)C[C@H](O)CCC34/C=N/NC(=O)Cc3ccccc3)C1(O)CCC2C1=CC(=O)OC1` (some centres not stated) gave MIN6 prolif-1 -1, HTR5A ag ctr 7, MOR-DOR ag 2, p-CIP stab down -1, HTR5A inv ag -18 and MOR-DOR inv ag -11.
`CC1CCCCC1NC1CCN(C)CC1` (configuration not stated) gave MIN6 prolif-1 6.0*, HTR5A ag ctr 6, MOR-DOR ag 1, p-CIP stab down 1, HTR5A inv ag -41, MOR-DOR inv ag -3 and MIN6 prolif-2 -3.
`CN(C)C(=O)On1c(-c2ccccc2)nc2ccc(Cl)cc21` gave MIN6 prolif-1 12*, HTR5A ag ctr -2, MOR-DOR ag -1, p-CIP stab down -5, HTR5A inv ag 25, MOR-DOR inv ag 8 and MIN6 prolif-2 -6.
`COc1ccc(C(CNC(=O)Cc2ccc(Cl)c(Cl)c2)N(C)C)cc1` (configuration not stated) gave MIN6 prolif-1 -4, HTR5A ag ctr -1, MOR-DOR ag 121*, p-CIP stab down 7, HTR5A inv ag 3, MOR-DOR inv ag inactive, MOR-DOR ag conf 8 and HTR5A ag counter 6.
For O=C(CCc1nc(-c2ccccc2F)no1)N1CCC2(CC1)OCCO2 the results were MIN6 prolif-1 2, HTR5A ag ctr -1, MOR-DOR ag 0, p-CIP stab down -4, HTR5A inv ag -8 and MOR-DOR inv ag 2.
CCCCCCn1c(=O)c(C(=O)Nc2ncccc2C)c(O)c2ccccc21 was read as MIN6 prolif-1 6.6*, HTR5A ag ctr 3, MOR-DOR ag -1, p-CIP stab down -20, HTR5A inv ag -13, MOR-DOR inv ag 7 and MIN6 prolif-2 -6.
`Cc1ccccc1-n1c(-c2ccc([N+](=O)[O-])cc2)nc2ccccc2c1=O` gave MIN6 prolif-1 2, HTR5A ag ctr -1, MOR-DOR ag -1, p-CIP stab down -1, HTR5A inv ag 7 and MOR-DOR inv ag 3.
Screening COc1ccc(NC(=O)C2C3CCC(O3)C2C(=O)O)c(OC)c1 (configuration not stated) returned MIN6 prolif-1 6.7*, HTR5A ag ctr -1, MOR-DOR ag -3, p-CIP stab down -7, HTR5A inv ag 3, MOR-DOR inv ag 16 and MIN6 prolif-2 -3.
Screening O=C1C(=O)c2ccccc2-c2ccccc21 returned MIN6 prolif-1 -8, HTR5A ag ctr 9, MOR-DOR ag 40*, p-CIP stab down -16, HTR5A inv ag -44, MOR-DOR inv ag -222, MOR-DOR ag conf 15 and HTR5A ag counter 4.
`ClC1=C(Cl)C2(Cl)C3C(Cl)C=CC3C1(Cl)C2(Cl)Cl` (configuration not stated) gave MIN6 prolif-1 -7, HTR5A ag ctr 0, MOR-DOR ag -1, HTR5A inv ag 0 and MOR-DOR inv ag 3.
O=C(O)c1[nH]c(=O)[nH]c(=O)c1F was read as MIN6 prolif-1 -1, HTR5A ag ctr 4, MOR-DOR ag -4, p-CIP stab down 13, HTR5A inv ag -11 and MOR-DOR inv ag 20.
For CNC(=O)Oc1ccc(N(C)C)cc1C(C)C the results were MIN6 prolif-1 5, HTR5A ag ctr 4, MOR-DOR ag 0, p-CIP stab down -5, HTR5A inv ag -13 and MOR-DOR inv ag -2.
Screening COC(=O)C1=C(c2ccc(C(C)=O)cc2)C[C@@H]2CC[C@H]1N2C(=O)NCCCOC(C)C returned MIN6 prolif-1 -6, HTR5A ag ctr 0, MOR-DOR ag 0, HTR5A inv ag 14 and MOR-DOR inv ag 0.
For Clc1ccc(C(c2ccc(Cl)cc2)n2cc[n+](CC(OCc3ccc(Cl)cc3Cl)c3ccc(Cl)cc3Cl)c2)cc1 (configuration not stated) the results were MIN6 prolif-1 -8, HTR5A ag ctr 20, MOR-DOR ag 63*, HTR5A inv ag -10, MOR-DOR inv ag -347, MOR-DOR ag conf 50* and HTR5A ag counter 10.
COc1ccc(CC(C)NC2CCCCCC2)cc1 (configuration not stated) was read as MIN6 prolif-1 6.1*, HTR5A ag ctr -6, MOR-DOR ag -3, p-CIP stab down -6, HTR5A inv ag 22, MOR-DOR inv ag 15 and MIN6 prolif-2 -2.
`CCCCNC(=O)NC(C(N)=O)P(=O)(OCC)OCC` (configuration not stated) gave MIN6 prolif-1 -1, HTR5A ag ctr 5, MOR-DOR ag -1, p-CIP stab down -24, HTR5A inv ag -9 and MOR-DOR inv ag 4.
C[C@@H]1O[C@@H](O[C@H]2C[C@@H](O)[C@]3(CO)[C@@H]4C(CC[C@]3(O)C2)[C@@]2(O)CC[C@H](C3COC(=O)C3)[C@@]2(C)C[C@H]4O)[C@H](O)[C@H](O)[C@H]1O (some centres not stated) was read as MIN6 prolif-1 6, HTR5A ag ctr 23, MOR-DOR ag 73*, HTR5A inv ag -68, MOR-DOR inv ag -402, MOR-DOR ag conf 3 and HTR5A ag counter 7.
`COC(=O)C1=C(c2ccc(OC(F)(F)F)cc2)C[C@@H]2CC[C@H]1N2C(=O)N1CCC(O)CC1` gave MIN6 prolif-1 8, HTR5A ag ctr 19, MOR-DOR ag -2, HTR5A inv ag -57 and MOR-DOR inv ag 14.
For O=C1NC(=O)C2(CCCc3ccc(N(CCCl)CCCl)cc32)N1 (configuration not stated) the results were HTR5A ag ctr -2, MOR-DOR ag 0, HTR5A inv ag 9 and MOR-DOR inv ag 1.
`CC(C)N(CCC(C(N)=O)(c1ccccc1)c1ccccn1)C(C)C` (configuration not stated) gave MIN6 prolif-1 13*!, HTR5A ag ctr 5, MOR-DOR ag 0, p-CIP stab down -1, HTR5A inv ag -10, MOR-DOR inv ag 0 and MIN6 prolif-2 4.
